Among all 1,300 compounds or so, about 640 (49%) were called active.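 The calls were made as follows: active = cAMP induction above 50% in the main assay while under 30% in all four parallel counter assays; inactive = the rest.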 The set was probably picked from earlier hits. Only a sample is shown.
Tests used:
[1] = EP2 hit retest with parallel cAMP counter-assays – cell-based, five parallel assays, C6 glioma, HEK293, counter-screen for EP2 modulator project, confirmation (AID 1080); conditions: C6 glioma EP2 cells, cAMP HTRF induction
[2] = target: Prostaglandin E2 receptor EP2 subtype (Homo sapiens) (UniProt P43116); experiment: as above; conditions: C6 glioma EP2 cells, cAMP HTRF induction; stronger effect = higher value; screened at 20 µM (by protocol); percent of 1 uM PGE2 response; plus low (about EC15) PGE2 agonist
[3] = measured here: EP4 receptor counter-screen, percent of 1 uM PGE2 response, plus low (about EC15) PGE2 agonist
[4] = measured here: beta2 adrenergic HEK293 counter-screen
[5] = measured here: cAMP conditions counter-screen
[6] = measured here: parent C6 cells counter-screen

Structure (SMILES)	cAMP induction [1, 3] [%]	cAMP induction [1, 4] [%]	cAMP induction [1, 5] [%]	cAMP induction [1, 6] [%]	cAMP induction [2]
Cc1ccccc1C(=O)Nc1ccccc1Sc1ccccc1	-6.34	-0.06	-1.62	-1.24	73.7% (active)
CCCCOc1ccc(-c2nnc(-c3ccco3)o2)cc1	-1.8	-7.34	3.34	3.09	50.4% (active)
CCN1CCN(c2c(Cl)cccc2NC(=O)c2ccc(Br)o2)CC1	9.56	-6.35	8.3	10.5	45.8% (inactive)
Cc1cccc2cc(CN(Cc3cccs3)C(c3nnnn3C3CCCC3)C(C)C)c(=O)[nH]c12 (stereo not given)	-2.3	-6.33	1.55	3.32	59.5% (active)
CC(C)(C)c1nc2ccccc2c(=O)n1N1C(=O)c2ccccc2C1=O	-2.16	4.41	5.06	3.57	36.9% (inactive)
Cc1cccc(Cn2c(N3CCN(c4ccccc4)CC3)nc3c2c(=O)n(C)c(=O)n3C)c1	-5.29	-6.91	5.21	1.06	54.8% (active)
COC(=O)C1=C(C)N(C)C(C)=C(C(=O)OC)C1c1cccc(Br)c1	-5.89	5.82	-5.28	1.49	46% (inactive)
CSc1nc2ccccc2c(=O)n1Cc1ccc(F)cc1	1.87	10	-3.28	0.81	44.6% (inactive)
COc1ccc(C)c(Cn2c(-c3nonc3N)nc3ccccc32)c1	4.7	-6.52	1.9	1.52	69.6% (active)
CCOC(=O)c1c(C2CC2)csc1NC(=O)CSCc1c(C)noc1C	-15.3	-5.42	-2.02	2.56	48.8% (inactive)
COC(=O)c1sc2[nH]c(=S)n(N)c(=O)c2c1C	68.1	67.4	67.6	66.3	70.6% (inactive)
COc1c2c(cc3occ(-c4ccc5c(c4)OCO5)c(=O)c13)OC(C)(C)C=C2	-0.877	-13.4	2.3	4.12	46.1% (inactive)
O=c1cc(N2CCCCC2)c(-c2ccccc2)nn1Cc1cccc(F)c1	-7.11	-13	3.15	3.46	79.6% (active)
CC1CCN(c2nc3c(c(=O)[nH]c(=O)n3C)n2CCCc2ccccc2)CC1	4.8	-2.72	-1.35	-0.403	42.2% (inactive)
CC[C@@H]1Cc2cc(O)ccc2C2=C1c1ccc(O)cc1C[C@H]2CC	-0.0767	-11.7	6.45	2.02	34.5% (inactive)
Oc1ccc(/C=N/N(Cc2ccccc2)c2ccccc2)cc1	-13.7	-14.9	-0.103	2.51	55.2% (active)
CSc1ncnc2sc(C)c(C)c12	5.89	2.78	5.03	0.0167	42.1% (inactive)
Cc1ccc(-n2c(SCC(=O)Nc3ccc4c(c3)OCO4)nnc2-c2ccoc2C)cc1	7.89	-0.777	-1.2	-1.05	40.3% (inactive)
CCCc1cc(-c2n[nH]c(=S)n2Cc2ccccc2)cs1	1.9	-7.59	-4.47	1.74	37.8% (inactive)
CC1(C)CC2CC(C)(CN2c2ncnc3ccc(Br)cc23)C1 (stereo not given)	-0.537	-0.287	6.56	5.43	25.7% (inactive)
FC(F)(F)c1cccc(-c2cc3ccccc3nc2N2CCCC2)c1	17.7	-13	-2.73	-3.28	52.7% (active)
COc1ccccc1NC(=O)CSc1nnc(Cn2nnc(-c3ccccc3)n2)n1-c1ccccc1	-5.84	-2.51	2.46	3.99	61.9% (active)
O=C(CN1CCCCC1)N1c2ccccc2Sc2ccc(C(F)(F)F)cc21	-11.3	-1.41	-5.21	-5.14	47.3% (inactive)
O=c1c2ccccc2nc2n1C1(CCCCC1)Cc1ccccc1-2	-3.33	-1.27	0.00333	-4.35	55.1% (active)
CC1(C)Cc2nc3sc4c(SCC(=O)NC(c5ccccc5)c5ccccc5)ncnc4c3cc2CO1	71.8	71.7	70.8	70	68.6% (inactive)
O=c1c2ccccc2c(-c2ccc(Br)cc2)nn1Cc1ccccc1	4.3	8.28	-3.64	0.753	72.8% (active)

Structure (SMILES)	cAMP induction [1, 3] [%]	cAMP induction [1, 4] [%]	cAMP induction [1, 5] [%]	cAMP induction [1, 6] [%]	cAMP induction [2]
CCOC(=O)C(CC)Sc1ncnc2c1nnn2-c1ccc(F)cc1 (stereo not given)	-7.74	17	0.993	2.03	50.7% (active)
CCc1ccccc1NC(=O)/C(=C/c1ccccc1)c1ccccc1	-11.7	34	-0.563	-0.623	53.6% (inactive)
O=C(Nc1ccccc1N1CCCCC1)c1cccc(F)c1	20.9	-8.46	-6.32	-1.46	54.4% (active)
Cc1cc(NC(=O)CN2CCCC(C)C2)n(-c2nc3ccccc3s2)n1 (stereo not given)	16.2	6.5	-2.07	-6.69	50.7% (active)
O=C(Nc1ccccc1N1CCCCC1)c1ccc2nccnc2c1	-20.6	-12.3	-1.35	-3.85	56.9% (active)
Cc1ccccc1-c1n[nH]c(=S)n1/N=C/c1ccc(-c2ccccc2Br)o1	18.4	14.3	22.4	19.4	57.9% (active)
Cc1nn2c(c1-c1ccccc1)N=C(c1ccco1)CC2c1ccccc1 (stereo not given)	-13.9	-0.13	0.137	4.52	36.7% (inactive)
CN(C)Cc1ccc(F)cc1Sc1cc(Cl)ccc1Cl	-1.47	-10.1	-3.1	2.77	45.2% (inactive)
O=C(COC(=O)c1ccccc1)Nc1ccccc1Sc1ccccc1	5.14	-16.3	-4.67	-4.62	66.8% (active)
Cc1nc2ccccc2c(-c2ccccc2)c1C(=O)c1ccccc1	2.31	4.97	-6.03	-0.11	88.9% (active)
O=c1c2ccccc2c(-c2ccccc2)nn1Cc1ccccc1	1.05	4.51	-1.54	-0.867	78% (active)
CCOC(=O)C1=C(CN2CCc3ccccc32)NC(=O)NC1c1ccc(Cl)cc1 (stereo not given)	-13	-5.75	-12.2	-1.26	42.4% (inactive)
CCC(C)(C)c1ccc(OCC(=O)N(C)C)c(C(C)(C)CC)c1	-18	-18.7	-1.65	-11.3	18.5% (inactive)
CCOc1ccc(NC(=O)CSc2ncnc3c2sc2ccccc23)cc1	80.8	81.1	79.9	80.1	77.7% (inactive)
CC(=O)c1ccc2c(c1)c1ccccc1n2CC(C)C	8.49	0.833	9.82	9.42	58.9% (active)
NC(=O)COc1ccc(C23CC4CC(CC(C4)C2)C3)cc1	-2.42	-18.4	7.34	-0.99	64.6% (active)
CC(C)NC(=S)NN=C1CCCCCCCCCCC1	1.01	7.6	2.87	-7.59	54.8% (active)
Cc1ccc(C(=O)c2c(NC(=O)c3ccncc3)sc3c2CCCC3)cc1	4.56	-17.1	0.45	3.43	54.2% (active)
Cc1ccc(Nc2cc(C)nc3c(C)ccc([N+](=O)[O-])c23)cc1	-1.3	15.4	0.53	-0.713	57.4% (active)
O=c1[nH]c(CSc2ncc(-c3ccc(F)cc3)n2Cc2ccco2)nc2ccccc12	-12.9	-5.45	-6.27	-5.69	39.9% (inactive)
CC(C)Oc1ccc(Cc2n[nH]c(=S)n2Cc2ccccc2)cc1Cl	-4.47	-10.4	0.63	2.28	40% (inactive)
CCCCCn1c(SCCC(C)C)nc2c1c(=O)[nH]c(=O)n2C	-16.3	-18.1	1.4	-0.767	59.3% (active)
CCOCC(=O)Nc1sc2c(c1C(=O)OCC)CCCC2	-16	3.07	3.98	1.75	40.6% (inactive)
COC(=O)CSc1nc2c(c(C3CC=CCC3)c1C#N)CCC2 (stereo not given)	1.11	7.56	3.4	4.46	69.8% (active)
CCOC(=O)c1c(N)nn(C(=O)c2ccccc2)c1-c1ccccc1	-2.57	-8.03	0.963	-2.53	53.3% (active)
Cc1cc(C#N)c(SCC(N)=O)nc1-c1ccc(F)cc1	9.53	7.22	2.14	-4.05	50.9% (active)

Source: PubChem BioAssay AID1080 (Emory University Molecular Libraries Screening Center, 2008)
